Rows were chosen to be rich in hits. Some 2.7% of all compounds tested hit in one or more screens of this group.
PREPL inh: inhibits the human prolyl oligopeptidase-like enzyme | actives 0.68% (n = 320,000) | inhibition, % at 5.96 µM | Q4J6C6 | recombinant PREPL, fluorescence polarization activity-based probe; in the data active = inhibition above about 43%;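 also: 0% = enzyme with DMSO and 100% = wells lacking enzyme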
DNA FID counter: counter-screen for HCV NS3 helicase inhibitors: DNA intercalator displacement; DNA fluorescent intercalator displacement, fluorescence; inhibition, % at 7.9 µM; actives 0.17% (n = 290,000); AID 1845; in the data active = inhibition above about 37%;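 also: 0% = vehicle and 100% = reference compound; higher means more ethidium bromide displaced from hairpin DNA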
ANO1 activ: activates or potentiates the mouse TMEM16A chloride channel; Q8BHY3; HEK293 TMEM16A/YFP-H148Q/I152L, iodide quench fluorescence; hits give low values; B-score at 10 µM; actives 0.3% (n = 340,000);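 active = fluorescence-ratio B-score plate-corrected deviation score at least 3 library SD below zero, with starting fluorescence score within 5 deviations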;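 also: channel opened by trigger with iodide after compound preincubation; score built on the fluorescence ratio of max minus min over baseline; more negative score means more quench and so TMEM16A activation or potentiation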
Target sequence (Q8BHY3 whole entry, looked up): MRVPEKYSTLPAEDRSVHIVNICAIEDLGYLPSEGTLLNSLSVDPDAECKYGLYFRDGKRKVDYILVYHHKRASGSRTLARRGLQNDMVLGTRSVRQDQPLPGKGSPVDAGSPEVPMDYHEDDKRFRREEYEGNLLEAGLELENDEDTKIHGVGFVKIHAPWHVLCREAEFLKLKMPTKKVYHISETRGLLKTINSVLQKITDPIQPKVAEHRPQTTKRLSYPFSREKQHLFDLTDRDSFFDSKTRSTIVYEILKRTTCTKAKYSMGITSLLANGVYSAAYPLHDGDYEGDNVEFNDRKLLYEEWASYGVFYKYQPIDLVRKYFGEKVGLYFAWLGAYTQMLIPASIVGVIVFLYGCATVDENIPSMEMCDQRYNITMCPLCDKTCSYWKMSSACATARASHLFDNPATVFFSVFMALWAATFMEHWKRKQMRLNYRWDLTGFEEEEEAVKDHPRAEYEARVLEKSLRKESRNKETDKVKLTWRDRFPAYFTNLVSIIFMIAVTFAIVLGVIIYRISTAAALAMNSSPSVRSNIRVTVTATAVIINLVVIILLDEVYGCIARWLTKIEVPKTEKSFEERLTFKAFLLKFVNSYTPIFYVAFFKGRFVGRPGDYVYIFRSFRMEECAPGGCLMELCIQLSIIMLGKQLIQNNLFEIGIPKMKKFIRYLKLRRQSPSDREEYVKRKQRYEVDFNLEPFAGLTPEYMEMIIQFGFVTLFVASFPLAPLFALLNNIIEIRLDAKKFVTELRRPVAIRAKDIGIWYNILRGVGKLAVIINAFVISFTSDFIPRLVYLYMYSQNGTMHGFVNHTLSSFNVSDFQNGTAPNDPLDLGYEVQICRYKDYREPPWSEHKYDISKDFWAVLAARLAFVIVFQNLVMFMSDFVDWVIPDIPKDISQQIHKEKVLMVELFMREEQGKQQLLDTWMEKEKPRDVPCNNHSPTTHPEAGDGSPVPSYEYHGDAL
PP5 primary: PP5 (human) phosphatase inhibition; AID 1987; purified PP5c, OMFP substrate fluorescence; P53041; actives 0.18% (n = 320,000); inhibition, % at 6.7 µM;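 active = inhibition above the campaign's mean inhibition across all tested compounds plus 3 SD, cut at about 9.5% in these data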;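 also: 0% = DMSO only and 100% = 100 µM cantharidin control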
PP1 inh: PP1-alpha (human) inhibition in PP5 counter-screen | P62136 | purified PP1alpha, OMFP fluorescence | inhibition, % at 6.7 µM | AID 2235 | actives 0.9% (n = 320,000);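 active = inhibition above the mean inhibition of all tested compounds plus 3 SD, computed separately for each screening campaign, cut at about 15% in these data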
ANO1 block: inhibitors of mouse TMEM16A calcium-activated chloride channel. Q8BHY3. actives 1.2% (n = 310,000). normalized B-score (activity score, 25-100; higher = stronger inhibition) at 10 µM. HEK293 TMEM16A/YFP iodide influx fluorescence, ionomycin;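 active = ratio plate-corrected score three or more library SD toward inhibition, starting fluorescence score within five deviations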;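 also: score derived from kinetic fluorescence span divided by baseline fluorescence per well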
PP5 conf: confirmation of human PP5 phosphatase inhibitors; shares compounds with PP5 primary; Purified PP5, fluorogenic phosphatase substrate, fluorescence; inhibition, % at 6.7 µM; actives 22% (n = 460); AID 2331; in the data active = inhibition above about 9.5%
PP1 inh counter: PP1 phosphatase inhibition, counter-screen for PP5 inhibitors. actives 4% (n = 460). PP1 enzyme, fluorescent phosphatase substrate. shares compounds with PP5 primary. inhibition, % at 6.7 µM; in the data active = inhibition above about 16%
* marks the source's active call; other numbers are inactive results; i = inactive; · = no result given.

SMILES	PREPL inh	DNA FID counter	ANO1 activ	PP5 primary	PP1 inh	ANO1 block	PP5 conf	PP1 inh counter
CNC(=O)/C(C#N)=C/c1c(N2CCN(c3ccccc3)CC2)nc2c(C)cccn2c1=O	16	-16	i	1	0	i	·	·
Cn1nc(C(F)(F)F)c(-c2ccc(Br)cc2)c1NC(=O)c1nccnc1C(=O)O	11	-21	i	1	1	i	·	·
O=C(c1ccc(Cn2c(=O)[nH]c3ccsc3c2=O)cc1)N1CCN(c2ccccc2)CC1	-56	-15	i	2	-3	i	·	·
CC1(C)Cc2c(sc(NC(=O)Nc3ccccc3)c2C(N)=O)CO1	-1	-6	i	11*	1	i	-1	-1
CC(C)NC(=O)Nc1ccc2c(c1)CC(=O)N([C@@H](C)CO)C[C@H](C)[C@@H](CN(C)C(=O)NC1CCCCC1)O2	7	·	i	·	·	·	·	·
CC(=O)Nc1ccc(S(=O)(=O)N2CCN(c3nc(NC4CCCC4)c4ccccc4n3)CC2)cc1	4	18	i	12*	11	i	2	0
CCCCN(C)C(=O)Cn1cnc2sc(C)c(S(=O)(=O)N3CCN(c4ccccc4OC)CC3)c2c1=O	-3	-18	i	-2	-4	i	·	·
O=C(NCC1CCCO1)c1cc2c([nH]c3ccccc32)c(-c2cccc(Cl)c2)n1 (stereo unspecified)	4	-26	i	11*	11	i	3	6
CC(=O)Nc1ccc(Br)c(Cl)c1	11	3	i	11*	-2	i	-6	-6
Cc1ccc(C)c(N2CCN(C(=O)Cc3ccc(-n4c(=O)[nH]c5ccsc5c4=O)cc3)CC2)c1	8	-31	i	13*	-4	i	-4	-4
CN(Cc1nccs1)C(=O)C1CCC(=O)N(CCCc2ccccc2)C1 (stereo unspecified)	·	-20	i	·	·	·	·	·
CCc1nccn1S(=O)(=O)c1cc(OC)ccc1OC	2	0	i	-4	-1	i	·	·
Cc1snc(S(=O)(=O)/C(C#N)=N/Nc2ccc(C(F)(F)F)cc2)c1C#N	-11	-41	i	10*	6	i	7	12
Cc1occc1-c1nnc(SCC(=O)c2ccccc2)n1CC1CCCO1 (stereo unspecified)	6	-22	i	2	0	i	·	·
O=C(COC(=O)c1ccccc1F)NC(=O)NC1CCCC1	14	·	i	2	3	·	·	·
COc1cc(CC(=O)Nc2cc(S(=O)(=O)N3CCOCC3)ccc2N2CCCC2)cc(OC)c1OC	·	·	i	·	·	·	·	·
CC1CCN(C(=O)CCCl)c2ccccc21 (stereo unspecified)	·	·	i	·	·	·	·	·
CC(=O)c1cccc(-c2ccc3c(=O)[nH]c(Nc4ccccc4)cc3c2)c1	29	·	i	9.7*	13	i	29*	21*
Cc1ccc(CNC(=O)c2ccc(N3CCC4(CC3)CC(c3ccccc3)=NO4)c(N)c2)cc1	10	-34	i	-1	-2	i	·	·
Clc1ccc(C2=Nn3c(nnc3-c3n[nH]c4c3CCC4)SC2)cc1	-9	-17	i	3	9	i	·	·
O=C(Nc1ccc(Cl)cc1)N1CCCN(c2ccc(C(F)(F)F)cc2[N+](=O)[O-])CC1	9	-3	i	12*	0	i	5	3
O=C(NCC1CCN(Cc2cccc(Cl)c2)CC1)Nc1ccccc1Cl	·	14	i	·	·	i	·	·
Oc1cccc(/C=N/Nc2cc(N3CCCC3)nc(N3CCCC3)n2)c1	35	-3	i	16*	3	i	37*	10
CC(=O)C(C(C)=O)C1(O)C(=O)c2ccccc2C1=O	9	3	i	14*	3	i	38*	3
COc1cc2c(cc1OC)C(C)N(C(=O)[C@@H](NC(=O)c1ccccc1)C(C)C)CC2 (stereo partly specified)	-3	-37	i	0	3	i	·	·
SMILES	PREPL inh	DNA FID counter	ANO1 activ	PP5 primary	PP1 inh	ANO1 block	PP5 conf	PP1 inh counter
COc1cccc(/C=C2/CCC(CN(C)C)C2=O)c1 (stereo unspecified)	·	·	i	·	·	·	·	·
COc1ccccc1N1CCN(C(=O)c2ccc(COc3cccc4c3OC(C)(C)C4)cc2)CC1	-4	·	i	12*	2	i	2	0
CCOC(=O)CNC(=O)COc1coc(CN2CCN(c3ccccc3F)CC2)cc1=O	1	-21	i	0	-2	i	·	·
CCN(CC)C(=O)c1[nH]cnc1C(=O)N[C@@H](Cc1ccccc1)C(=O)OC(C)(C)C	4	-42	i	-1	-2	i	·	·
O=C(NCc1ccco1)c1nc2c(nnn2Cc2ccccc2Cl)c(=O)[nH]1	0	-31	i	2	9	i	·	·
O=C(CN1CCN(S(=O)(=O)c2cccs2)CC1)NCC1CCCCC1	7	·	i	-1	2	·	·	·
N#CC1=C(N)NC(SCc2ccccc2)=C(C#N)C12CCCCC2	14	7	i	12*	-3	i	1	3
Cc1csc(NC(=O)C2C3C=CC(O3)C2C(=O)O)n1 (stereo unspecified)	6	0	i	16*	-2	i	15*	14
O=C1C(c2ccccc2)=[N+]([O-])c2ccccc21	6	·	i	10*	-3	i	36*	88*
CCn1nnc(-c2ccccc2NS(=O)(=O)c2ccc(S(=O)(=O)N(C)C3CCCCC3)cc2)n1	1	-8	i	12*	1	i	-3	-1
CCOc1cc(CNc2ncc(-c3ccc(OC)cc3)n2C)ccc1O	39	8	i	10*	0	i	1	-3
O=C(Nc1c(F)cc(F)cc1Br)c1cc(-c2ccccc2)on1	-9	-7	i	12*	-3	i	-3	-2
COC(=O)c1ccc(C2C(C(=O)OCC(C)C)=C(C)N=C3SCCC(=O)N32)cc1 (stereo unspecified)	-3	-6	i	10*	1	i	-1	1
O=C(NC1(O)C(=O)c2ccccc2C1=O)c1ccccc1	16	1	i	15*	1	i	39*	13
O=C(CN1C(=O)NC2(CCCC2)C1=O)NNC(=O)c1ccccc1F	9	·	i	-1	-3	·	·	·
O=C(Nc1ccc(Nc2ccccc2)cc1)c1cccc(F)c1	20	10	i	9.8*	-1	i	3	2
CNC[C@H]1Oc2c(NS(=O)(=O)c3cccs3)cccc2C(=O)N([C@H](C)CO)C[C@@H]1C	9	·	i	·	·	·	·	·

Screens from PubChem.
